We go through nine compounds from PubChem BioAssay.

Where “and” joins values, the source holds several entries; their conditions need not be identical. Equal values may be shown once. Calls of active or inactive are those of the source.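 How the source made its calls, unless noted: active means thallium flux through the channel raised or lowered by more than 3 SD from vehicle-only wells, actives on both sides; inactive means the rest.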

By viability is commonly meant the share of living cells, or the viability signal relative to a control. In general, inhibition refers to the change of the read-out against control, counted positive when it falls.

Assay [1] can be described thus: P. berghei load reduction in hepatocytes – cell-based, HepG2, luciferase luminescence, HepG2 viability, primary screen (AID 624349; in the data active means parasite load remaining mostly below about 12%, no sharp cut-off; inactive means mostly above about 10%;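 further: 100% = mean of DMSO negative control wells on the same plate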). Particulars: P. berghei liver stage in HepG2, luciferase luminescence, concentration not given here; parasite load remaining: stronger effect = lower value; viability: measured here: HepG2 viability without parasites.
Assay [2] is described as follows: signal quenchers or enhancers, Cy5 substrate/SSB – biochemical, NIH Clinical Collection, E. coli SSB, artefact control for HCV NS3 helicase inhibitor project (AID 743268; call rule not given here). Particulars: Cy5-oligo bound E. coli SSB, fluorescence interference.
Assay [3] deals with Hepatitis C virus NS3 helicase. Put plainly: blockers of NS3h binding to DNA – biochemical, fluorescence polarization, NIH Clinical Collection, primary screen (AID 743270; call rule not given here). Particulars: NS3 helicase binding to Cy5-dT15 DNA, stronger effect = higher value, concentration not given here. On the technique in general: Polarisation of emitted light reports the rotation of a fluorescent probe.
In assay [4] the target is Single-stranded DNA-binding protein (Escherichia coli (strain K12)) (UniProt P0AGE0). Put plainly: SSB-ssDNA binding inhibitors – biochemical, fluorescence polarization, NIH Clinical Collection, counter-screen for HCV NS3 helicase inhibitor project (AID 743271; in the data active means inhibition above about 28%). Particulars: E. coli SSB-DNA binding, stronger effect = higher value, concentration not given here.
The nature of assay [5]: compounds distorting NS3 helicase fluorescence signal – biochemical, NIH Clinical Collection, artefact control for HCV NS3 helicase inhibitor project (AID 743272; call rule not given here;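 further: HCV NS3 helicase with a Cy5 labelled single stranded DNA probe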). Particulars: fluorescence interference counterscreen, HCV NS3 helicase assay; stronger effect = lower value. Background: The purpose of a counterscreen is to sort out artefacts and off-target activity.
The subject of assay [6] is Neuropilin-2 / VEGF-C interaction (human). Put plainly: small molecules blocking Neuropilin-2/VEGF-C interaction – biochemical, microplate binding format, z-score (AID 743281; call rule not given here). Particulars: microplate NRP2/VEGF-C binding assay; stronger effect = lower value.
Assay [7] can be described thus: modulation of C. elegans fzo-1 (AID 1259413; call rule not given here;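 further: fzo-1 mutant C. elegans worms in liquid wells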). Particulars: C. elegans fzo-1 modulator screen, mean read-out; stronger effect = higher value.
Assay [8] relates to Aerobactin synthetase IucA (Klebsiella pneumoniae hvKP1). Put plainly: IucA enzyme inhibition, primary screen, biochemical, Spectrum library (AID 1346200; call rule not given here;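 further: 100% = wells without compound and 0% = wells lacking enzyme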). Particulars: malachite green pyrophosphate, A620, at 8 µM, stronger effect = lower value.
Assay [9] in a line: viability loss with induced miR-34 in A549 – imaging, A549 dox-inducible miR-34, nuclei and caspase counts, primary screen (AID 1347080;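 active means compounds whose cell count with miR-34 switched on is under 0.7 times the count with it off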). Particulars: A549 miR-34 inducible, Hoechst nuclei count, 48 h.
In assay [10] the test system is F380Y. The assay is described as follows: BK channel mutant inhibitors and activators – cell-based, U2OS BacMam, thallium flux, beta subunits, selectivity assay, profiling panel (AID 1259406).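 Further: initial slope of Thallos dye fluorescence rise after thallium is added; log ratio against the mean of 0.3% DMSO vehicle wells on the same plate.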 Particulars: U2OS BacMam BK variants, at 30 µM.
Assay [11] deals with F380Y/beta1. The description is as above. Particulars: U2OS BacMam BK variants, at 30 µM.
Assay [12] concerns F380Y/beta2Delta. Described as above. Particulars: U2OS BacMam BK variants, at 30 µM.
Assay [13] relates to F380Y/beta4. The assay is described as above. Particulars: U2OS BacMam BK variants, at 30 µM.
Assay [14] has as its target Calcium-activated potassium channel subunit alpha-1 (Homo sapiens) + Leucine-rich repeat-containing protein 26 (Homo sapiens) (UniProt Q12791+Q2I0M4). The description is as above. Particulars: U2OS BacMam BK variants, F380Y/Slo1WT/gamma1, at 30 µM.
Assay [15] relates to R275C. The description is as above. Particulars: U2OS BacMam BK variants, at 30 µM.
Assay [16] deals with R275C/beta1. Described as above. Particulars: U2OS BacMam BK variants, at 30 µM.
For assay [17], the system named is R275C/beta2Delta. Described as above. Particulars: U2OS BacMam BK variants, at 30 µM.
Assay [18] has as its system R275C/beta4. The assay is described as above. Particulars: U2OS BacMam BK variants, at 30 µM.
Assay [19] has as its system R275C/Slo1WT/beta2. The assay is described as above. Particulars: U2OS BacMam BK variants, at 30 µM.
A short description of assay [20]: EMT-state selective cytotoxicity in co-culture – imaging, PC-3E GFP, TEM4-18 mCherry, primary screen (AID 1345086;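 active means compounds killing one labelled cell type while sparing the other, by normalised counts and ratio limits, not self-fluorescent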;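 further: cells exposed to compound for 72 h before imaging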;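 on red/green cell ratio (normalised): normalised mesenchymal count divided by normalised epithelial count so high means epithelial killing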). Particulars: PC-3E GFP / TEM4-18 mCherry co-culture, imaging cell counts, at 1 µM.
[21] abbreviates: measured here: relative caspase fold change +Dox/-Dox.
Setting [22] is: measured here: total cells with miR-34 induction, stronger effect = lower value.
Where [23] appears, read: measured here: total cells without miR-34 induction.

Chain of Calcium-activated potassium channel subunit alpha-1 (Homo sapiens) + Leucine-rich repeat-containing protein 26 (Homo sapiens) (Q2I0M4 whole entry, looked up, one chain of several): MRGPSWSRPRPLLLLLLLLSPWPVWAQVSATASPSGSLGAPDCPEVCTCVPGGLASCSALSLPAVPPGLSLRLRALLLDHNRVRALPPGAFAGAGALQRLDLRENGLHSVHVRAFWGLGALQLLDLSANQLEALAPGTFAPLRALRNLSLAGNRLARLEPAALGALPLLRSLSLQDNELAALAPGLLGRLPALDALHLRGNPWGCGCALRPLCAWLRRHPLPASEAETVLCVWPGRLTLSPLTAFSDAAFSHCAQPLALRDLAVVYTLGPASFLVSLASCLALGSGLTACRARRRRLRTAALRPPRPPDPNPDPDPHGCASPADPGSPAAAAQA

With `Cc1ccc(-c2nc3ccc(C)cn3c2CC(=O)N(C)C)cc1`, in assay [1], the parasite load remaining was 37% (inactive) and 120% (inactive). Besides, the viability in assay [1] is 80.3% and 64.4%. For the same compound, the fluorescence ratio is 1.04 (inactive) in assay [2] and 1.01 (inactive) in assay [5]. Besides, the figures for the inhibition in [3] and in assay [4] were -1.98% (inactive) and -2.41% (inactive), respectively. In addition, in assay [6], the z-score was -0.569 (inactive). Besides, the mean signal in assay [7] is 258 (inactive). In addition, the activity remaining in assay [8] is 101% (inactive). The fold change is 0.956 (inactive) in [9] (stronger effect = lower value) and 2.59 in assay [9] (setting [21]). Also, the figures for the cell count in assay [9] (setting [22]) and in assay [9] (setting [23]) were 9130 and 9550, respectively. Moreover, the log fold change Tl+ flux was -0.0187 (inactive) in assay [10]; 0.0272 (inactive) in [11]; 0.00568 (inactive) in [12]; -0.00795 (inactive) in assay [13]; -0.0144 (inactive) in [14]; -0.0227 (inactive) in [15]. Also, the log fold change Tl+ flux in assay [16] is -0.0502 (inactive); in [17] it was -0.00561 (inactive); in assay [18] it was 0.00879 (inactive); in assay [19] it was 0.00818 (inactive).
As for `C[C@]12CCC(=O)C[C@@H]1CC[C@@H]1[C@@H]2CC[C@@]2(C)[C@H]1CC[C@]2(C)O`, the parasite load remaining in assay [1] was 79.1% (inactive). For the same compound, the viability in assay [1] was found to be 70.4%. The fluorescence ratio was 1.04 (inactive) in [2] and 0.92 (inactive) in assay [5]. Further, the inhibition was -0.4% (inactive) in assay [3] and -3.18% (inactive) in assay [4]. Moreover, the log fold change Tl+ flux was 0.00819 (inactive) in assay [10]; -0.00468 (inactive) in assay [11]; 0.0319 (inactive) in assay [12]; 0.0289 (inactive) in [13]; 0.0101 (inactive) in assay [14]; -0.0214 (inactive) in [15]. The log fold change Tl+ flux in assay [16] was 0.0156 (inactive); in assay [17] it was 0.0537 (inactive); in [18], 0.00195 (inactive); in assay [19], 0.012 (inactive).
In the case of `CCN(C(C)=O)c1cccc(-c2ccnc3c(C#N)cnn23)c1`, in assay [1], the parasite load remaining was 67.8% (inactive). Also, in assay [1], the viability is 71%. In addition, the fluorescence ratio is 0.96 (inactive) in assay [2] and 0.98 (inactive) in assay [5]. For the same compound, the inhibition in [3] was -1.97% (inactive); in assay [4], -3.54% (inactive). In addition, the z-score in [6] is -0.583 (inactive). The mean signal in [7] was 228 (inactive). Moreover, the red/green cell ratio (normalised) in [20] (actives lie on both sides) was 1.11 (inactive). Further, the normalised cell number in [20] (measured here: epithelial PC-3E GFP cell survival) was determined as 1.1; in assay [20] (measured here: mesenchymal TEM4-18 mCherry cell survival) it was 1.22. For the same compound, the fold change in [9] (stronger effect = lower value) is 0.85 (inactive); in assay [9] (setting [21]) it was 1.13. The cell count came out at 8990 in assay [9] (setting [22]) and 10600 in [9] (setting [23]).
As for `C[C@]12CC[C@H](O)CC1=CC[C@@H]1[C@@H]2CC[C@@]2(C)[C@H]1CC[C@]2(C)O`, in [1], the parasite load remaining was 67.4% (inactive). The same compound yielded a viability in [1] of 70.8%. Besides, the results for the fluorescence ratio in assay [2] and in [5] were 1.04 (inactive) and 1.02 (inactive), respectively. For the same compound, the inhibition in assay [3] was -1.19% (inactive); in [4], -4.72% (inactive). For the same compound, the log fold change Tl+ flux is 0.0283 (inactive) in assay [10]; 0.0442 (inactive) in assay [11]; 0.0164 (inactive) in [12]; 0.0285 (inactive) in [13]; 0.0157 (inactive) in [14]; 0.0183 (inactive) in assay [15]. Also, the log fold change Tl+ flux in assay [16] was 0.0261 (inactive); in [17] it was -0.00697 (inactive); in assay [18] it was -0.00925 (inactive); in assay [19], 0.057 (inactive).
For the compound `O=C1Nc2ccc(Cl)cc2C(c2ccccc2Cl)=NC1O` (centres undefined), in assay [1], the parasite load remaining is 64.7% (inactive). This compound also showed a viability in assay [1] of 68.3%. Further, the fluorescence ratio in [2] was 0.98 (inactive); in assay [5], 0.96 (inactive). Also, the inhibition in [3] is -3.71% (inactive); in [4], -0.39% (inactive). For the same compound, the z-score in assay [6] was -0.398 (inactive). Also, the mean signal in [7] is 233 (inactive). Besides, the fold change in assay [9] (stronger effect = lower value) is 0.901 (inactive); in assay [9] (setting [21]), 1.36. The cell count in [9] (setting [22]) came out at 9700; in assay [9] (setting [23]), 10800.
For `C[N+]1(C)CCN(c2ccccc2)CC1`, the parasite load remaining in assay [1] was 117% (inactive). The compound also returned a viability in [1] of 87.7%. Moreover, the values for the fluorescence ratio in assay [2] and in assay [5] were 1.03 (inactive) and 1.01 (inactive), respectively. In addition, the inhibition in assay [3] was 6.73% (inactive); in [4], 2.21% (inactive). The z-score in assay [6] is -0.409 (inactive). Further, the mean signal in assay [7] was 284 (inactive). In addition, the fold change is 1.02 (inactive) and 0.991 (inactive) in assay [9] (stronger effect = lower value); 1.06 and 1.59 in assay [9] (setting [21]). The cell count in assay [9] (setting [22]) is 9770 and 9860; in assay [9] (setting [23]) it was 9580 and 9940. Moreover, the log fold change Tl+ flux in assay [10] was -0.0112 (inactive); in assay [11], -0.0597 (inactive); in [12], -0.0318 (inactive); in [13] it was 0.0424 (inactive); in assay [14], -0.0251 (inactive); in [15], -0.0752 (inactive). Besides, the log fold change Tl+ flux is 0.0101 (inactive) in assay [16], 0.00724 (inactive) in assay [17], -0.0438 (inactive) in assay [18] and -0.0166 (inactive) in [19].
Regarding `O=C1CN=C(c2ccccc2)c2cc([N+](=O)[O-])ccc2N1`, the parasite load remaining in assay [1] was 89.5% (inactive). Further, the viability in assay [1] came out at 68.5%. Also, the figures for the fluorescence ratio in assay [2] and in [5] were 1.05 (inactive) and 1.04 (inactive), respectively. In addition, the results for the inhibition in assay [3] and in assay [4] were 5.94% (inactive) and 2.21% (inactive), respectively. Also, in [6], the z-score was 1.12 (inactive). The mean signal in assay [7] is 253 (inactive). In addition, the fold change was 0.945 (inactive) in [9] (stronger effect = lower value) and 1.76 in [9] (setting [21]). For the same compound, the cell count turned out to be 9060 in assay [9] (setting [22]) and 9590 in assay [9] (setting [23]). Also, the log fold change Tl+ flux in assay [10] is 0.0223 (inactive); in assay [11], -0.0368 (inactive); in assay [12], 0.0172 (inactive); in assay [13], 0.0387 (inactive); in [14], 0.000443 (inactive); in [15] it was -0.0214 (inactive). The log fold change Tl+ flux in assay [16] is -0.097 (active); in assay [17], 0.0168 (inactive); in assay [18], 0.0133 (inactive); in assay [19], 0.00947 (inactive).
With `CN=C1CN(O)C(c2ccccc2)=c2cc(Cl)ccc2=N1`, the parasite load remaining in assay [1] was 61% (inactive). Further, the viability in assay [1] was found to be 68.2%. The fluorescence ratio is 0.93 (inactive) in [2] and 0.94 (inactive) in assay [5]. Further, the inhibition in [3] is -3.71% (inactive); in [4] it was 1.97% (inactive). For the same compound, the z-score in assay [6] is 0.413 (inactive). Moreover, the mean signal in assay [7] was 209 (inactive). Further, the fold change in assay [9] (stronger effect = lower value) is 0.896 (inactive); in [9] (setting [21]) it was 1.36. For the same compound, the cell count was 9820 in [9] (setting [22]) and 11000 in assay [9] (setting [23]). The log fold change Tl+ flux is 0.0582 (inactive) in [10]; 0.0256 (inactive) in assay [11]; 0.0735 (inactive) in assay [12]; 0.0618 (inactive) in assay [13]; 0.00615 (inactive) in [14]; -0.0835 (inactive) in assay [15]. Moreover, the log fold change Tl+ flux in assay [16] was 0.11 (active); in assay [17] it was 0.0426 (inactive); in assay [18], 0.0262 (inactive); in assay [19] it was -0.0229 (inactive).
With `C=CCN1CC[C@]23c4c5ccc(O)c4O[C@H]2C(=O)CCC3(O)[C@H]1C5` (some centres undefined), the mean signal in [7] is 247 (inactive).
